Assay outcomes as filed in PubChem.
DRD3 antagonist: antagonists of human D3 dopamine receptor | max response, negative = inhibition, % | P35462 | hit rate 2.5% among 360,000 | D3R cells, DiscoveRx beta-arrestin luminescence, antagonist mode; active compounds read low; in the data active = max response below about -50%; inconclusive = no clear call, values can overlap the other calls; also: % is scaled to controls: 0 for no effect and ±100 for the full control effect
Target sequence (P35462 whole entry, looked up): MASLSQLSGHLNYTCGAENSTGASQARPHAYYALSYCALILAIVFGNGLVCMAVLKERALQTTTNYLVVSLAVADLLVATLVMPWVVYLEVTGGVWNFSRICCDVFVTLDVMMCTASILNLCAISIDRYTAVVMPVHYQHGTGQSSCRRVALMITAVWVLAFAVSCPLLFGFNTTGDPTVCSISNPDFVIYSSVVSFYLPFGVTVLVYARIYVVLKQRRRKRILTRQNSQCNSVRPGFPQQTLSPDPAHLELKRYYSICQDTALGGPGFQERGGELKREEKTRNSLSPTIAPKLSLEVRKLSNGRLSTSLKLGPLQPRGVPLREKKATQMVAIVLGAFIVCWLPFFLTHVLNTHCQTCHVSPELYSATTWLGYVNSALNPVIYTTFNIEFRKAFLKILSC
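Cells expressing the human receptor were seeded at 1500 cells/well, incubated overnight at 37 degrees C in 5% CO2, then exposed to library compounds with dopamine controls for 90 minutes at 37 degrees C before luminescent detection.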
Chronic BCR inh: inhibitors of chronic active B-cell receptor signaling; ABC-DLBCL IkBa-CBG/CBR reporter, luminescence ratio, 4 h; Potency, µM (top dose mostly 46.1 µM), for the others: at the highest dose activity change, negative = inhibition, actives largely listed as inhibitors; hit rate 0.05% among 340,000; AID 493014; active = well fitted inhibition curve with a large enough effect in the signal ratio, with a control signal flat, not every such curve was filed as active; inconclusive = small, poorly fitted or top-dose-only effect, or effect the other way, or a change in a side signal; the % refers to the signal ratio;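 also: potency is read from the fitted curve at half-maximal effect; plate controls were basal doxycycline-induced cells for no effect and cells given 10 µM MG132 for full effect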
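TMD8 ABC-DLBCL cells carrying doxycycline-inducible green luciferase fused to IkappaBalpha plus unfused red luciferase were exposed to compounds (up to 46 uM) for 4 hrs at 37C. Activity came from the overlap-corrected green/red luminescence ratio.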
D1 antagonist: blocks dopamine activation of the human D1 receptor; P21728; HEK293 TREx D1 cells, calcium flux, dopamine EC80; active compounds read low; activity change, negative = inhibition, % at 10 µM; hit rate 3.2% among 360,000; AID 504652; in the data active = activity change below about -30%; also: % is scaled to controls: 0 for no effect and ±100 for the full control effect
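Using tetracycline-induced force-coupled D1 Hek293 cells and a calcium dye, signals were followed for 180 s after compound, then for 180 s after EC80 dopamine, to detect inhibitors.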
D1 PAM: enhances dopamine response at the human D1 receptor | P21728 | HEK293 TREx D1 cells, calcium flux, dopamine EC20 potentiation | potentiation, % at 10 µM | hit rate 0.036% among 360,000 | AID 504651; in the data active = potentiation above about 30%; also: 0% is about no effect
DRD3 agonist: agonists of human D3 dopamine receptor | D3R DiscoveRx beta-arrestin cells, luminescence, 90 min | max activation, % | P35462 | hit rate 0.58% among 410,000; in the data active = max activation above about 30%; also: 0% is about no effect
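Agonist mode: compounds and dopamine controls were applied to plated cells for 90 min at 37 degrees C after an overnight attachment at 1500 cells/well. Luminescent read-out followed 30 - 60 minutes at room temperature with DiscoveRx detection reagent.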
D1 agonist: agonists of human D1 dopamine receptor | hit rate 1% among 360,000 | HEK293 T-REx D1 cells, calcium flux, agonist mode | activation, % at 2 µM; in the data active = activation above about 30%; also: 0% is about no effect
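Tetracycline-induced HEK293 TREx D1 cells, force-coupled to calcium signalling, were dye-loaded with a no-wash calcium kit. Compound was pin-added after a 10 s baseline. Fluorescence was read kinetically at 1 cycle/s for 180 s, with calcium rises flagged as agonism.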
The depositor's hits bear a star; ? = inconclusive; nt = no result given; ! = not active in a repeat. Rows were chosen to be rich in hits. Some 6% of all compounds tested hit in one or more screens of this group.

SMILES	DRD3 antagonist	Chronic BCR inh	D1 antagonist	D1 PAM	DRD3 agonist	D1 agonist
CCCc1nc2c(=O)n(C)c(=O)nc-2n(C)n1	-61.4*	?	4.6	-0.2	-11.4	3.9
CCCNS(=O)(=O)c1cc(-c2nnc3c4ccccc4c(C)nn23)ccc1OC	nt	nt	-17.1	-4.9	3.8	4.8
O=C1c2ccccc2NC(c2ccc(O)cc2)N1c1ccccc1 (stereo unspecified)	-3.7	4.1%	-75.4*	1.8	-8.2	0.3
CSCCC(NC(=O)COc1ccccc1)C(=O)NCC(C)(C)N1CCOCC1 (stereo unspecified)	13.1	nt	nt	nt	1.2	nt
COc1ccccc1N1CCN(Cc2ccc(OC)c(OC)c2OC)CC1	-50.6*	0.5%	-7.6	-2.6	-9.3	3.1
COc1ccc(-c2cn3c(C)c(C(=O)N4CCc5ccccc5C4)sc3n2)cc1	7.4	?	-30.6*	-6.8	5.1	3.8
O=C(C[n+]1ccc(C(=O)NCc2ccccc2)cc1)c1ccc(OC(F)F)cc1	0.9	-2.8%	-3.6	-1.7	7.2	2.7
COc1ccc(C)cc1NC(=O)NC(C)c1ccncc1 (stereo unspecified)	12.2	-0.8%	-32.3*	-15.1	0.2	2.4
NC(=O)CS(=O)(=O)c1nc2ccccc2n1CC(=O)N1CCCCC1	-5.5	?	-12.8	-7.8	11.7	2.3
Nc1cc(-c2ccccc2)c[nH]c1=O	nt	nt	10.0	8.8	nt	4.3
CN(C)C(CNC(=O)Nc1cccc(Cl)c1)c1cccnc1 (stereo unspecified)	-52.5*	?	-13.9	-11.2	-4.0	2.7
CNCCCCOc1ccccc1Cc1ccccc1	nt	?	-11.7	-2.7	-22.7	28.5
Cn1c(=O)[nH]c(=O)c2c1nc([N+](=O)[O-])n2Cc1ccccc1	-81.7*	?	25.8	4.6	-27.2	1.6
COc1ccc(NC(=S)N(CCCN2CCC(C)CC2)Cc2cccs2)cc1Cl	-79.8*	-6.9%	-21.0	-13.4	-23.8	12.2
CCc1ccccc1NS(=O)(=O)c1ccc(-c2coc(C)n2)cc1	nt	nt	-26.6	-4.2	-5.7	10.1
Cc1[nH]c2ccccc2c1/C=N/NC(=O)CCC(=O)Nc1ccccc1	-19.7	-26.4%	-47.6*	-4.2	-10.1	1.0
O=C1Nc2ccccc2N=C(c2ccccc2)C1N(C(=O)c1ccnc2ccccc12)c1ccccc1 (stereo unspecified)	4.1	nt	nt	nt	-1.9	nt
CC(C)(C)c1ccc(C(=O)Nc2ccc(-c3nc4cc(Cl)ccc4o3)cc2)cc1	nt	nt	4.0	-0.2	-10.7	-0.4
CCc1ccc(NC(=O)C2CCN(S(=O)(=O)c3ccc4c(c3)CC(C)N4C(C)=O)CC2)cc1 (stereo unspecified)	36.6	4.4%	-31.1*	-5.2	6.8	2.9
COc1ccc(CNC(=O)CCCN2C(=O)c3cccnc3Oc3ccc(Cl)cc32)cc1	nt	nt	-7.7	-1.9	2.7	-0.1
CC(Oc1ccc(Cl)cc1Cl)c1ccnc(N)n1 (stereo unspecified)	3.1	-6.6%	-1.8	7.6	4.4	2.1
O=C(CSCc1cnn(-c2ccccc2)c1-n1cccc1)NCc1cccnc1	-2.8	?	9.6	-4.2	-9.4	20.6
COc1cc(CN(C(=O)c2ccccc2F)C2CCS(=O)(=O)C2)cc(OC)c1OC (stereo unspecified)	nt	nt	5.2	-1.4	1.3	-0.7
CCCC(=O)n1nc(-c2cccnc2)nc1NCc1ccccc1	32.6	-1.4%	-42.5*!	-3.8	-0.6	1.2
COc1ccc(CN2C(=O)C(CC(C)C)Nc3ncnc(N4CCN(c5ccccn5)CC4)c32)cc1 (stereo unspecified)	-29.2	-7.8%	-3.7	-8.2	-30.6	6.8
SMILES	DRD3 antagonist	Chronic BCR inh	D1 antagonist	D1 PAM	DRD3 agonist	D1 agonist
COc1ccc(S(=O)(=O)c2nnn(-c3cccc(Cl)c3)c2N)cc1	1.1	3.0%	11.6	0.1	-3.2	22.5
COCCCNCCOCCOc1ccc(Cl)cc1C(C)(C)C	-23.2	?	13.6	-6.7	-7.6	38.1*
O=C1c2ccccc2C(=O)c2c1oc(C(F)(F)F)c2C(=O)c1ccccc1	-69.8*	0.8%	-6.9	2.8	-19.6	0.3
CC1=C([N+](=O)[O-])C(c2ccccc2)NC(=O)N1 (stereo unspecified)	24.6	7.4%	-33.4*	0.8	2.2	-0.1
CCN1C(C(=O)c2ccccc2)=C(OC(=O)c2ccccc2OC)c2ccccc2S1(=O)=O	nt	nt	-3.6	-3.6	2.7	6.3
CC1(C(=O)NS(=O)(=O)c2cccs2)CCN1C(=O)CC1CCCC1 (stereo unspecified)	13.5	nt	nt	nt	8.2	nt
Cc1cc(C)cc(C(=O)N(NC(=O)Nc2ccc(Cl)cc2)C(C)(C)C)c1	3.6	8.7%	-30.4*	-4.7	-4.1	26.1
C/C=C(/C)C(=O)O[C@@H]1c2cc3c(c(OC)c2-c2c(cc(OC)c(OC)c2OC)[C@@H](OC(C)=O)[C@@H](C)[C@H]1C)OCO3	-4.2	-0.1%	-62.1*	-3.4	2.4	3.1
COc1ccc(N2CCN(CC(O)COc3cc(C)ccc3C)CC2)cc1 (stereo unspecified)	-19.7	-11.2%	-25.9	-14.5	-6.7	10.3
COc1cccc(NC(=O)Nc2cc(C)ccc2OC)c1	0.9	?	-10.6	-4.5	-13.8	0.4
C[C@H](CO)N1C[C@H](C)[C@@H](CN(C)C(=O)Nc2ccc(C(F)(F)F)cc2)Oc2ccc(NS(=O)(=O)c3ccccc3)cc2C1=O	18.0	-0.5%	nt	nt	30.8*	nt
CCOc1ccccc1C(=O)NCC(=O)NCCSc1ccc(Br)cc1	6.8	nt	nt	nt	7.7	nt
O=C(CNS(=O)(=O)c1ccc(Br)s1)N1CCN(c2ccc(F)cc2)CC1	-1.3	1.4%	-51.4*!	-6.7	-5.7	4.7
COc1ccc2[nH]c3c(c2c1)CCN1C(=O)C(CC(=O)NCCC2=CCCCC2)C[C@H](C(=O)N2CCCCC2)[C@@]31CCc1ccccc1 (stereo partly specified)	-8.6	?	nt	nt	-0.8	nt
COC(=O)c1c(NC(=O)c2ccc(C)cc2)sc(Cc2ccccc2)c1C	-64.9*	-0.6%	12.1	2.4	-1.3	2.1
CNC(=S)N1N=C(c2ccc(C)cc2)CC1c1ccc(N(C)C)cc1 (stereo unspecified)	-11.6	-1.8%	-9.7	0.6	1.7	36.5*
CC(=O)OCC(=O)NCCCOc1cccc(CN2CCCCC2)c1	-80.6*	nt	nt	nt	-67.0	nt
Cc1ccc(S(=O)(=O)N2CCC(C(=O)Nc3ccc4c(c3)COC4=O)CC2)cc1	-65.0*	?	-25.0	1.7	-1.0	3.5
CC(=O)Nc1ccc(S(=O)(=O)NN=Cc2ccc(Cl)c(Cl)c2)cc1	-70.6*	nt	nt	nt	11.0	nt
